Data reported in PubChem BioAssay (Tox21).
Records with an inconclusive call do not appear. The source made the active and inactive calls. Unless noted, calls follow the shape of the dose curve; as a rule, active = well fitted curve in the direction sought with a large enough effect in the repeat runs; inconclusive = weak or mixed curves; inactive = no such curve, though single readings can be large; an effect the other way counts as inactive or inconclusive.

What was measured:
[1] = qHTS assay to identify small molecule antagonists of the estrogen related receptor (ERR) signaling pathway from Tox21 library - cell viability counter screen (AID 1224834); also: nearly all actives have a fitted effect of over 30% in size
How it was run: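 Compounds in DMSO were pinned onto ERR cells that had been incubated for 6 h, and the plates were held at 37 C for 17.5 h. CellTiter-Fluor reagent was then added and fluorescence was measured after 30 min.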

[2] = qHTS assay to identify small molecule agonists of the constitutive androstane receptor (CAR) signaling pathway - cell viability counter screen (AID 1224836); also: nearly all actives have a fitted effect of over 45% in size
How it was run: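 HepG2 cells stably carrying hCAR and a CYP2B6-2.2kb reporter were plated 4 h, then given compounds at 15 concentrations plus PK11195 (final 0.75 uM). After 23 h at 37 C, viability was read by CellTiter-Fluor fluorescence.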

[3] = molecular target: Nuclear receptor subfamily 1 group I member 3 (Homo sapiens) (UniProt Q14994); assay: qHTS assay to identify small molecule antagonists of the constitutive androstane receptor (CAR) signaling pathway (AID 1224838); also: nearly all actives have a fitted effect of over 40% in size
How it was run: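 Luminescence from a CYP2B6-2.2kb promoter reporter in hCAR-expressing HepG2 cells reflects CAR signaling. Cells received compounds at 15 concentrations and 50 nM CITCO (final), then incubated 24 h at 37 C/5% CO2.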

[4] = molecular target: Nuclear receptor subfamily 1 group I member 3 (Homo sapiens) (UniProt Q14994); assay: qHTS assay to identify small molecule agonists of the constitutive androstane receptor (CAR) signaling pathway (AID 1224839);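 also: HepG2 cells stably carrying human CAR and a CYP2B6 luciferase reporter; nearly all actives have a fitted effect of over 15% in size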
How it was run: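 HepG2 cells stably expressing hCAR and a CYP2B6-2.2kb luciferase reporter were treated with compounds at 15 concentrations plus 0.75 uM PK11195 (final) for 24 h at 37 C; luminescence was read after ONE-Glo addition.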

[5] = qHTS assay to identify small molecule antagonists of the estrogen related receptor signaling pathway with the pleiotropic PPARgamma coactivator (PGC) from Tox21 10K library - cell viability counter screen (AID 1224840; active = well fitted cell-killing curve with a large enough effect in the repeat runs, not every such curve was filed as active; also: nearly all actives have a fitted effect of over 40% in size)
How it was run: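 Cell viability is measured by CellTiter-Fluor fluorescence in PGC/ERR cells that receive compounds after a 6-hour attachment period and are then incubated 17.5 hours at 37 C.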

[6] = qHTS assay to identify small molecule antagonists of the estrogen related receptor signaling pathway with the pleiotropic PPARgamma coactivator (PGC) from Tox21 10K library (AID 1224841; call rule not given here; also: actives are mostly falling curves and most rising ones were filed inactive; nearly all actives have a fitted effect of over 50% in size)
How it was run: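 Cells stably carrying the PGC/ERR reporter, seeded at 2,000 per well, received pin-transferred compounds 6 h post-plating. Exposure lasted 18 h at 37 C. Signal: One-Glo luminescence.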

[7] = qHTS assay to identify small molecule agonists of the estrogen related receptor signaling pathway with the pleiotropic PPARgamma coactivator (PGC) from Tox21 10K library (AID 1224842); also: nearly all actives have a fitted effect of over 15% in size
How it was run: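 PGC/ERR reporter cell line, 2,000 cells per well, incubated 6 h at 37 C before 23 nL compound in DMSO was added. After 18 h at 37 C, One-Glo luminescence read following 30 min at room temperature.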

[8] = molecular target: Thyrotropin receptor (Homo sapiens) (UniProt P16473); assay: qHTS assay to identify small molecule agonists of the thyroid stimulating hormone receptor (TSHR) signaling pathway (AID 1224843; calls by dose curve; also: nearly all actives have a fitted effect of over 45% in size)
How it was run: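 HEK293/TSHR, 800 cells/well; cpd 30 min RT; add cAMP-d2 + anti-cAMP-cryptate, 1 h RT; fluorescence read on plate reader. 15-pt titration, n=3.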

[9] = qHTS assay to identify small molecule agonists of the hypoxia (HIF-1) signaling pathway - cell viability counter screen (AID 1224844; calls by dose curve; also: nearly all actives have a fitted effect of over 50% in size)
How it was run: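 Viability counter screen: HRE-bla ME-180 cells plated 5 hrs before compound addition, treated 17 hrs at 37C and 5% CO2, then CellTiter-Glo added after the FRET reporter read; luminescence after 30 min.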

[10] = qHTS assay to identify small molecule agonists of H2AX (AID 1224845; active = well fitted activation curve with a large enough effect in the signal ratio in the repeat runs, not every such curve was filed as active; the % refers to the signal ratio)
How it was run: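 Wild-type CHO-K1 cells, plated overnight, exposed 3hr at 37C to 15 concentrations (0.76% DMSO final). Lysed, then HTRF anti-pH2AX (S139) cryptate and anti-H2AX-d2 antibodies, 24 hr room temperature; 665/620 nm emission read.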

[11] = qHTS assay to identify small molecule agonists of the hypoxia (HIF-1) signaling pathway (AID 1224846; active = well fitted activation curve with a large enough effect in the signal ratio in the repeat runs, not every such curve was filed as active; the % refers to the signal ratio)
How it was run: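 Agonist mode reporter screen. ME-180 cells stably expressing bla under HRE control received test compounds in DMSO for 17 hrs (37C, 5% CO2), and beta-lactamase activity was then detected with the CCF4-AM FRET substrate.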

[12] = qHTS assay to identify small molecule agonists of H2AX - cell viability counter screen (AID 1224847; calls by dose curve; also: top concentration of the series differs between compounds; nearly all actives have a fitted effect of over 30% in size)
How it was run: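 Wild-type CHO-K1 cells (10% FBS medium) were plated overnight at 37C, exposed to compounds at 15 concentrations for 3 hr at 37C (0.76% DMSO final), and viability was read as CellTiter-Glo luminescence after 30 min at room temperature.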

[13] = qHTS assay to identify small molecule antagonists of the estrogen related receptor (ERR) signaling pathway from Tox21 library (AID 1224848); also: nearly all actives have a fitted effect of over 50% in size
How it was run: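 Compounds dissolved in DMSO are pin-transferred onto ERR reporter cells (2,000 per well) that have settled for 6 h at 37 C. Plates then incubate 18 h at 37 C before ONE-Glo luciferase reagent and a luminescence read 30 min later.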

[14] = qHTS assay to identify small molecule agonists of the estrogen related receptor (ERR) signaling pathway from Tox21 library (AID 1224849; calls by dose curve; also: nearly all actives have a fitted effect of over 15% in size); settings: ERR reporter cell line, ONE-Glo luciferase, 18 h; at 92.4 µM (top of the series) unless noted
How it was run: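 Quantitative HTS in agonist format: NTP ERR cell line, compounds transferred in DMSO after 6 h plating, 18 h incubation at 37 C, ONE-Glo luminescence endpoint.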

[15] = qHTS RealTime-Glo MT Cell Viability Assay in HepG2 cells - 24 hour (AID 1224867); also: nearly all actives have a fitted effect of over 50% in size
How it was run: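 HepG2 cells were seeded at 600 cells/well together with NanoLuc luciferase and a cell-permeant prosubstrate, preincubated 5 h at 37 C/5% CO2, then pin-dosed with compounds in DMSO. Nonlytic luminescence from viable cells was read at each time point.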

[16] = qHTS RealTime-Glo MT Cell Viability Assay in HEK293 cells - 32 hour (AID 1224868)
How it was run: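 HEK293 cells were seeded at 600 cells/well together with NanoLuc luciferase and cell-permeant prosubstrate, preincubated 5 h at 37 C/5% CO2, then given compound in DMSO by pintool. Luminescence from viable-cell prosubstrate reduction was read repeatedly over 40 h.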

[17] = A CellTox Green Cytotoxicity Assay to monitor cytotoxicity in HEK293 cells - 0 hour (AID 1224869); also: nearly all actives have a fitted effect of over 50% in size
How it was run: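 Dead-cell fluorescence measured kinetically: asymmetric cyanine dye, HEK293, 600 cells/well, 5 h settle, 23 nL cpd/DMSO, 37 C, reads 0–40 h every 8 h.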

[18] = qHTS assay to identify small molecule antagonists of the constitutive androstane receptor (CAR) signaling pathway - cell viability counter screen (AID 1224837); also: nearly all actives have a fitted effect of over 45% in size
How it was run: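 Cells are seeded, rested 4 hr at 37 C/5% CO2, dosed with compound (15-point series) and 50 nM CITCO, incubated a further 23 hr, and then CellTiter-Fluor reagent is added before fluorescence is read. The line is HepG2 with stable hCAR and CYP2B6-2.2kb.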
% is scaled to controls: 0 for no effect and ±100 for the full control effect.

Sequence of Nuclear receptor subfamily 1 group I member 3 (Homo sapiens) (Q14994 whole entry, looked up): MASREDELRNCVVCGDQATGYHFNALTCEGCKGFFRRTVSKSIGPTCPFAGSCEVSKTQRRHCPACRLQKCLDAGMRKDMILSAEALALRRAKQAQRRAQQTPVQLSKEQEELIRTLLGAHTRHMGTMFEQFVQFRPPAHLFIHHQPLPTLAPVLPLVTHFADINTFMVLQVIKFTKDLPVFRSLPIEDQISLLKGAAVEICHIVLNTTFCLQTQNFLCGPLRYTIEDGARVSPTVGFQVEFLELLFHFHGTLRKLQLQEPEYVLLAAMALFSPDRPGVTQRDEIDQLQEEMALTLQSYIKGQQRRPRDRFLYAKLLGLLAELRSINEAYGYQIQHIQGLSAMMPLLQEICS
Sequence of Thyrotropin receptor (Homo sapiens) (P16473 whole entry, looked up): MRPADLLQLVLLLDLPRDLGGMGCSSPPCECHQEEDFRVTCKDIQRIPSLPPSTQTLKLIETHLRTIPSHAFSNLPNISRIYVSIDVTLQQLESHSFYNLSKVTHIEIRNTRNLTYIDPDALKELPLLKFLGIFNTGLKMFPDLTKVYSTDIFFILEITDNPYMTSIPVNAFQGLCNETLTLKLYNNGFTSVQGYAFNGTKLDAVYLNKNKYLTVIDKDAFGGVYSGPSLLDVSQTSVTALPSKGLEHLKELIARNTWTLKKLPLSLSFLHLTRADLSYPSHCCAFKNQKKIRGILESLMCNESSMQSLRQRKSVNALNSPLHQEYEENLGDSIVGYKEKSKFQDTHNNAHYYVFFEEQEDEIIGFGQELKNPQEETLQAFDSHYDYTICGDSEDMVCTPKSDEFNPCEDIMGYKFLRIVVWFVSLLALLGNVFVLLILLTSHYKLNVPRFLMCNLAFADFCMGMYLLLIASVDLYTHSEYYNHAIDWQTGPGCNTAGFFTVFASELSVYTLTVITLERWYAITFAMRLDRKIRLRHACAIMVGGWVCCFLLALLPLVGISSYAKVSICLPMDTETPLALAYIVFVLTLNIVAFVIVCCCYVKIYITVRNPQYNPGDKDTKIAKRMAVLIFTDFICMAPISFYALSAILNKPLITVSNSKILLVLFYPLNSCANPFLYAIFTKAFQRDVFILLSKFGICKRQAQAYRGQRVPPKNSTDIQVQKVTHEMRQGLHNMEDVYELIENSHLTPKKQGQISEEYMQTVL

CCc1ccc(O)c(OC)c1
inactive: Potency [1] | Potency [2] | Potency [3] | Potency [4] | Potency [5] | Potency [6] | outcome [7] | Potency [8] | Potency [9] | outcome [10] | outcome [11] | Potency [12] | Potency [13] | activity change, positive = activation [14] 4.86% | Potency [15] | Potency [16] | Potency [17]

Nc1ccc(S(=O)(=O)Nc2ccnn2-c2ccccc2)cc1
inactive: viability change, negative = cytotoxic [1] -1.42% [at 19 µM] | viability change, negative = cytotoxic [2] 4.16% [at 19 µM] | activity, negative = inhibition [3] 0.346% [at 19 µM] | activation [4] -2.19% [at 19 µM] | viability change, negative = cytotoxic [5] 2.18% [at 19 µM] | Potency [8] | activity change, negative = cytotoxicity [9] -2.16% [at 15.8 µM] | outcome [10] | Potency [12] | activity change, negative = cytotoxicity [15] 1% [at 15.8 µM] | activity change, negative = cytotoxic [16] 5.86% [at 15.8 µM] | cytotoxicity [17] 1.17% [at 15.8 µM]

CCS(=O)(=O)c1ccc(OC)c(C(=O)OC)c1
inactive: Potency [1] | Potency [2] | Potency [18] | Potency [3] | Potency [4] | Potency [5] | Potency [6] | Potency [9] | outcome [10] | outcome [11] | Potency [12] | Potency [13] | activity change, positive = activation [14] 4.43% [at 42.5 µM] | Potency [15] | Potency [16] | Potency [17]

N=C(N)c1ccc(OCCCOc2ccc(C(=N)N)cc2)cc1
inactive: Potency [1] | Potency [2] | Potency [18] | Potency [3] | Potency [4] | Potency [5] | Potency [6] | outcome [7] | Potency [8] | Potency [9] | outcome [10] | outcome [11] | Potency [12] | Potency [15] | Potency [17]

Cc1c(O)cccc1O
inactive: Potency [1] | Potency [2] | Potency [18] | Potency [3] | Potency [4] | Potency [5] | Potency [6] | outcome [7] | Potency [9] | outcome [10] | outcome [11] | Potency [12] | Potency [13] | activity change, positive = activation [14] 2.02% | Potency [15] | Potency [16] | Potency [17]

Nc1ccccc1S(=O)(=O)O
inactive: Potency [1] | Potency [2] | Potency [3] | Potency [4] | Potency [5] | Potency [6] | outcome [7] | Potency [8] | Potency [9] | outcome [10] | outcome [11] | Potency [12] | Potency [13] | activity change, positive = activation [14] 3.7% | Potency [15] | Potency [16] | Potency [17]

NS(=O)(=O)c1ccccc1Cl
inactive: Potency [1] | Potency [2] | Potency [18] | Potency [3] | Potency [4] | Potency [5] | Potency [6] | outcome [7] | Potency [8] | Potency [9] | outcome [10] | outcome [11] | Potency [12] | activity change, positive = activation [14] 2.78% | Potency [15] | Potency [17]

CCN(Cc1ccncc1)C(=O)C(CO)c1ccccc1 (configuration not stated)
inactive: Potency [1] | Potency [2] | Potency [18] | Potency [3] | Potency [4] | Potency [5] | Potency [8] | Potency [9] | outcome [10] | Potency [12] | Potency [15] | Potency [16] | Potency [17]

COC(=O)c1ccc(C)cc1C1=NC(C)(C(C)C)C(=O)N1 (configuration not stated)
inactive: Potency [1] | Potency [2] | Potency [18] | Potency [3] | Potency [4] | Potency [5] | Potency [6] | outcome [7] | Potency [9] | outcome [10] | outcome [11] | Potency [12] | Potency [13] | activity change, positive = activation [14] 4.81% | Potency [15] | Potency [16] | Potency [17]

C=C1CC[C@H]2C[C@@H]1C2(C)C
inactive: Potency [1] | Potency [2] | Potency [18] | Potency [5] | Potency [8] | Potency [9] | outcome [10] | outcome [11] | Potency [12] | Potency [15] | Potency [16] | Potency [17]

CCOC(=O)c1cccc(N)c1
inactive: Potency [1] | Potency [2] | Potency [18] | Potency [3] | Potency [4] | Potency [5] | Potency [6] | Potency [8] | Potency [9] | outcome [10] | outcome [11] | Potency [12] | Potency [13] | activity change, positive = activation [14] -2.77% [at 42.5 µM] | Potency [15] | Potency [16] | Potency [17]

c1ccc(CC2=NCCN2)cc1
inactive: Potency [1] | Potency [2] | Potency [18] | Potency [3] | Potency [4] | Potency [5] | Potency [6] | outcome [7] | Potency [8] | Potency [9] | outcome [10] | Potency [12] | activity change, positive = activation [14] -1.01% [at 42.5 µM] | Potency [15] | Potency [16] | Potency [17]

N=C(N)c1ccc2cc(OC(=O)c3ccc(N=C(N)N)cc3)ccc2c1
inactive: Potency [1] | Potency [2] | Potency [18] | Potency [3] | Potency [4] | Potency [5] | Potency [6] | Potency [9] | outcome [10] | outcome [11] | Potency [12] | Potency [13] | activity change, positive = activation [14] 0.274% [at 42.5 µM] | Potency [15] | Potency [16] | Potency [17]

CCOC(=O)c1c(C)n(C)c2ccc(O)cc12
inactive: Potency [1] | Potency [2] | Potency [3] | Potency [4] | Potency [5] | Potency [6] | outcome [7] | Potency [8] | Potency [9] | outcome [11] | Potency [12] | Potency [13] | activity change, positive = activation [14] -9.16% [at 42.5 µM] | Potency [15] | Potency [16] | Potency [17]
